Measured values as given in PubChem BioAssay (EPA / NIEHS).
The source made the active and inactive calls. Rule for the calls: active = hit-call score of the fitted dose curve at least 0.9, where 1 is the maximum; inactive = score below 0.9.

Experiments:
[1] = ATG_CRE_CIS: Attagene CIS-FACTORIAL HepG2 Assay for human cAMP Responsive Element (CRE) binding protein 3 (AID 2282926); settings: HepG2 CRE cis-reporter, Attagene multiplexed mRNA; actives raise or lower the signal
Procedure, shortened: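 Readout: fluorescently labelled reporter transcripts resolved by capillary electrophoresis after RT-PCR, taken 24 h post-dosing in transfected HepG2. Endogenous transcription factor activity drives each cis-element reporter; gain or loss of signal fitted relative to DMSO control.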

[2] = biological target: CCAAT/enhancer-binding protein beta (Homo sapiens) (UniProt P17676); assay: ATG_C_EBP_CIS: Attagene CIS-FACTORIAL HepG2 Assay for human CCAAT/Enhancer Binding Protein (C/EBP) beta (AID 2282927); settings: HepG2 Attagene cis-factorial transcription factor reporter; actives raise or lower the signal
Sequence of CCAAT/enhancer-binding protein beta (Homo sapiens) (P17676 whole entry, looked up): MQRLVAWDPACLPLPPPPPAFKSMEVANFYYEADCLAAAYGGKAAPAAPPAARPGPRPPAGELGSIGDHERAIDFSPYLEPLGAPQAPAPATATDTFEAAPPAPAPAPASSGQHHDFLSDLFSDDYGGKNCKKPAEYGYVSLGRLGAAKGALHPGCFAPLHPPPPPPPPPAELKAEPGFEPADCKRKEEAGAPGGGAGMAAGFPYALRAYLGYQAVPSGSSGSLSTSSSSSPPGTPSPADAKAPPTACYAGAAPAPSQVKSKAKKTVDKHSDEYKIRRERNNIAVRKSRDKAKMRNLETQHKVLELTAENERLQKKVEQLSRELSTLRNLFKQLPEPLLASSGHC
Procedure, shortened: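 Following a 24 h incubation with test chemical, transfected HepG2 cells yielded RNA whose reporter transcripts were quantified by RT-PCR and fluorescent capillary electrophoresis, with DMSO serving as baseline for bidirectional fitting.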

[3] = ATG_CMV_CIS: Attagene CIS-FACTORIAL HepG2 Assay for human CMV (Internal Marker) (AID 2282928); settings: HepG2 CMV promoter reporter, transcription factor profiling; actives raise or lower the signal;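 note: endpoint acts as a background internal control marker rather than a target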
Procedure, shortened: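 Reporter transcripts from transfected HepG2 cells are isolated after 24 h of chemical dosing, reverse-transcribed and amplified. Fragments labeled with 6-FAM are cut with HpaI and quantified by capillary electrophoresis; DMSO defines baseline.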

[4] = ATG_DR4_LXR_CIS: Attagene CIS-FACTORIAL HepG2 Assay for human Liver X Receptor (LXR), DR4 submotif (AID 2282929); settings: HepG2 Attagene DR4 cis-reporter, mRNA transcription; actives raise or lower the signal
Procedure, shortened: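 HepG2 cells transiently transfected with cis-promoter-driven multiplexed reporter units (DR4 element) were dosed for 24 h. Reporter mRNA was quantified by RT-PCR, fluorescent primer extension, HpaI digestion and capillary electrophoresis; bidirectional fitting versus DMSO baseline.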

[5] = ATG_AP_1_CIS: Attagene CIS-FACTORIAL HepG2 Assay for human Activator Protein 1 (AP-1) (AID 2282931); settings: HepG2 Attagene cis-factorial AP-1 reporter mRNA; actives raise or lower the signal
Procedure, shortened: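 HepG2 cells transiently transfected with cis-element-driven multiplex reporter units; 24 h compound exposure. Reporter mRNA quantified by RT-PCR, FAM-labelled fragments resolved by capillary electrophoresis; bidirectional fit versus DMSO baseline.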

[6] = ATG_BRE_CIS: Attagene CIS-FACTORIAL HepG2 Assay for human Bone Morphogenetic Protein (BMP) Response Element (BRE) (AID 2282933); settings: HepG2 BMP response element reporter, Attagene transcription factor profiling; actives raise or lower the signal
Procedure, shortened: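 Endogenous transcription factor activity read in transiently transfected HepG2 cells after 24 h chemical exposure. Bidirectional curve fitting against DMSO; readout is reporter transcript level by RT-PCR with capillary electrophoresis of labelled products.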

[7] = biological target: Retinoic acid receptor alpha (Homo sapiens) (UniProt P10276); assay: ATG_DR5_RAR_CIS: Attagene CIS-FACTORIAL HepG2 Assay for human Retinoic Acid Receptor Alpha (RARE), DR5 submotif (AID 2282934); settings: HepG2 Attagene cis-factorial RARE DR5 reporter, mRNA; actives raise or lower the signal
Sequence of Retinoic acid receptor alpha (Homo sapiens) (P10276 whole entry, looked up): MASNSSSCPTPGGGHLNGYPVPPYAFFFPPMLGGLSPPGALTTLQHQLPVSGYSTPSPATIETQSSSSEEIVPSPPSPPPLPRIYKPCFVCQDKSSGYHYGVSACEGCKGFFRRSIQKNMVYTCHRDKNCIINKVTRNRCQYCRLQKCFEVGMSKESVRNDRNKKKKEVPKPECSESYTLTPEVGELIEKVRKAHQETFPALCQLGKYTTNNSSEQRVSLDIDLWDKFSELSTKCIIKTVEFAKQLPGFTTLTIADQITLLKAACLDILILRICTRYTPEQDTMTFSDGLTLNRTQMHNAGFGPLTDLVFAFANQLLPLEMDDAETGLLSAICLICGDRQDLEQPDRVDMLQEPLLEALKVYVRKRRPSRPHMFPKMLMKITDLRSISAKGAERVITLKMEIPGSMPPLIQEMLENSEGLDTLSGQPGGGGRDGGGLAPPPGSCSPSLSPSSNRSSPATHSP
Procedure, shortened: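 Endpoint fitted in both directions relative to DMSO as negative control. It reflects DR5 cis-element reporter mRNA induction in transiently transfected HepG2 cells, measured 24 h after dosing through RT-PCR and fluorescent capillary electrophoresis.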

[8] = biological target: Transcription factor E2F1 (Homo sapiens) (UniProt Q01094); assay: ATG_E2F_CIS: Attagene CIS-FACTORIAL HepG2 Assay for human E2F Transcription Factor 1 (AID 2282935); settings: HepG2 Attagene cis-reporter, E2F reporter RNA transcripts; actives raise or lower the signal
Sequence of Transcription factor E2F1 (Homo sapiens) (Q01094 whole entry, looked up): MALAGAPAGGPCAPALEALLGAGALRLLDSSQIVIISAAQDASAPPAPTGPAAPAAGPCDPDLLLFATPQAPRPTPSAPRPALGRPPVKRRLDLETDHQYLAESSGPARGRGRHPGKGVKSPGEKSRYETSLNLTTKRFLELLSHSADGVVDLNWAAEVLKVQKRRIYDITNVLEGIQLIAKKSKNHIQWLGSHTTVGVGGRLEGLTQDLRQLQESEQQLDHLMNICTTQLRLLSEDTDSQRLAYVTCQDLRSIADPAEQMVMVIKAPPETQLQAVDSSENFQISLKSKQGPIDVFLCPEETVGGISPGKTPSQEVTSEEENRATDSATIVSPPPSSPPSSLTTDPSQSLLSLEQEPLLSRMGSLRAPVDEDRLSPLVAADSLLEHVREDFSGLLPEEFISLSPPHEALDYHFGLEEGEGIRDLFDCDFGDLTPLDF
Procedure, shortened: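 First, HepG2 cells were transfected with reporter transcription units. Next, they were dosed for 24 h. Then RNA was isolated, converted to cDNA, PCR-amplified, FAM-labeled, HpaI-digested and analyzed by capillary electrophoresis.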

[9] = ATG_E_Box_CIS: Attagene CIS-FACTORIAL HepG2 Assay for human Enhancer Box (E-box) (AID 2282936); settings: HepG2 E-box cis-reporter transcription, actives raise or lower the signal
Procedure, shortened: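 Endogenous transcription factor activity was sensed in human HepG2 liver cells through transfected cis-promoter reporter units. After 24 h of dosing, total RNA was reverse-transcribed and reporter cDNA resolved by capillary electrophoresis.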

[10] = ATG_M_61_CIS: Attagene CIS-FACTORIAL HepG2 Assay for M61 Transcription Factor (Internal Marker) (AID 2282937); settings: HepG2 Attagene CIS-FACTORIAL M61 internal marker reporter; actives raise or lower the signal
Procedure, shortened: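 HepG2 cells transiently transfected with cis-element-driven multiple reporter transcription units, dosed for 24 h. Reporter mRNA measured by RT-PCR, 6-FAM primer-extension labelling, HpaI digestion and capillary electrophoresis; bidirectional fit versus DMSO baseline.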

[11] = ATG_EGR_CIS: Attagene CIS-FACTORIAL HepG2 Assay for human Early Growth Response 1 (EGR1) (AID 2282938); settings: HepG2 Attagene CIS-FACTORIAL EGR reporter mRNA; actives raise or lower the signal
Procedure, shortened: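 HepG2 cells transiently transfected with cis-promoter-driven multiplexed reporter transcription units; reporter mRNA measured 24 h after compound dosing by RT-PCR, 6-FAM primer extension, HpaI digestion and capillary electrophoresis. Bidirectional fit versus DMSO baseline.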

[12] = ATG_M_19_CIS: Attagene CIS-FACTORIAL HepG2 Assay for M19 Transcription Factor (Internal Marker) (AID 2282939); settings: HepG2 Attagene CIS-FACTORIAL M19 internal marker reporter; actives raise or lower the signal
Procedure, shortened: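 Internal marker readout, fitted in both directions against DMSO, from HepG2 cells carrying transfected cis-element reporter constructs; RT-PCR and capillary electrophoresis of reporter mRNA after 24 h exposure.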

[13] = ATG_ERE_CIS: Attagene CIS-FACTORIAL HepG2 Assay for Estrogen Response Element (ERE) (AID 2282940); settings: HepG2 ERE cis-reporter, Attagene RNA transcript; actives raise or lower the signal
Procedure, shortened: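 After 24 h compound treatment, RNA from transfected HepG2 cells was reverse-transcribed, reporter cDNA PCR-amplified, FAM-labelled, HpaI-cut and resolved by capillary electrophoresis. ERE-driven cis reporter transcripts reflect endogenous factors; gain or loss scored against DMSO.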

[14] = ATG_Ets_CIS: Attagene CIS-FACTORIAL HepG2 Assay for human Erythroblast Transformation Specific (ETS) (AID 2282941); settings: HepG2 ETS cis-reporter transcription, actives raise or lower the signal
Procedure, shortened: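 Bidirectional fit versus DMSO of reporter mRNA signal, detected by RT-PCR and capillary electrophoresis in HepG2 cells transiently transfected with cis-element reporters and dosed 24 h.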

[15] = biological target: Hepatocyte nuclear factor 3-beta (Homo sapiens) (UniProt Q9Y261); assay: ATG_FoxA2_CIS: Attagene CIS-FACTORIAL HepG2 Assay for human Forkhead box A2 (FOXA2) (AID 2282942); settings: HepG2 cis-reporter transcription factor activity, 24 h; actives raise or lower the signal
Sequence of Hepatocyte nuclear factor 3-beta (Homo sapiens) (Q9Y261 whole entry, looked up): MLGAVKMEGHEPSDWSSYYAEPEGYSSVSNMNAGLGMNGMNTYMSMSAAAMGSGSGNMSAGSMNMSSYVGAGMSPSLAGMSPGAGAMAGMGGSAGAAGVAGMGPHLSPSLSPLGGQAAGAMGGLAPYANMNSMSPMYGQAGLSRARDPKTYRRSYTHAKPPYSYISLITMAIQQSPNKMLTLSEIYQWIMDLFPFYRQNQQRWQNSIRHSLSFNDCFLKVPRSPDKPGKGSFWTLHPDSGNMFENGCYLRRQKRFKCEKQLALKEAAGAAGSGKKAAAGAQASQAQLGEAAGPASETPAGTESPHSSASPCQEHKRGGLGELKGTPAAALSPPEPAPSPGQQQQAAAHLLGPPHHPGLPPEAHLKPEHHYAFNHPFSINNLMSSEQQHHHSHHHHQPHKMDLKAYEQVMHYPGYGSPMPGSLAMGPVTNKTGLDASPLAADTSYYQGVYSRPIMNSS
Procedure, shortened: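 HepG2 cells transiently transfected with multiple cis-regulated reporter transcription units, dosed for 24 h. Reporter mRNA measured by RT-PCR, 6-FAM labelling, HpaI digestion and capillary electrophoresis; bidirectional fitting against DMSO baseline.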

[16] = ATG_FoxO_CIS: Attagene CIS-FACTORIAL HepG2 Assay for human Forkhead box O (FoxO) (AID 2282943); settings: HepG2 Attagene cis-reporter, FoxO element, mRNA; actives raise or lower the signal
Procedure, shortened: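 Values reflect reporter mRNA induction or loss in HepG2 cells 24 h post-dosing, fitted bidirectionally with DMSO as negative control and baseline. Detection used RT-PCR and fluorescence capillary electrophoresis.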

[17] = ATG_GATA_CIS: Attagene CIS-FACTORIAL HepG2 Assay for human GATA Binding Protein (AID 2282944); settings: HepG2 GATA cis-element reporter, Attagene multiplex mRNA; actives raise or lower the signal
Procedure, shortened: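 Reporter transcripts from a GATA cis-regulated unit, among multiplexed reporters in transfected HepG2 cells, were measured by RT-PCR with capillary electrophoresis after 24 h dosing. Induction or loss scored relative to DMSO.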

[18] = ATG_GLI_CIS: Attagene CIS-FACTORIAL HepG2 Assay for human Zinc Finger Protein GLI1 (AID 2282945); settings: HepG2, Attagene cis-factorial reporter mRNA, GLI element; actives raise or lower the signal
Procedure, shortened: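 HepG2 cells transiently transfected with cis-promoter multiplexed reporter units report endogenous transcription factor activity. After 24 h chemical exposure, reporter mRNA was quantified by RT-PCR, 6-FAM labelling, HpaI digestion and capillary electrophoresis, with bidirectional fitting against DMSO.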

[19] = biological target: Aryl hydrocarbon receptor (Homo sapiens) (UniProt P35869); assay: ATG_Ahr_CIS: Attagene CIS-FACTORIAL HepG2 Assay for human Aryl Hydrocarbon Receptor (Ahr) (AID 2282930); settings: HepG2 AhR cis-factorial reporter transcription; actives raise or lower the signal
Sequence of Aryl hydrocarbon receptor (Homo sapiens) (P35869 whole entry, looked up): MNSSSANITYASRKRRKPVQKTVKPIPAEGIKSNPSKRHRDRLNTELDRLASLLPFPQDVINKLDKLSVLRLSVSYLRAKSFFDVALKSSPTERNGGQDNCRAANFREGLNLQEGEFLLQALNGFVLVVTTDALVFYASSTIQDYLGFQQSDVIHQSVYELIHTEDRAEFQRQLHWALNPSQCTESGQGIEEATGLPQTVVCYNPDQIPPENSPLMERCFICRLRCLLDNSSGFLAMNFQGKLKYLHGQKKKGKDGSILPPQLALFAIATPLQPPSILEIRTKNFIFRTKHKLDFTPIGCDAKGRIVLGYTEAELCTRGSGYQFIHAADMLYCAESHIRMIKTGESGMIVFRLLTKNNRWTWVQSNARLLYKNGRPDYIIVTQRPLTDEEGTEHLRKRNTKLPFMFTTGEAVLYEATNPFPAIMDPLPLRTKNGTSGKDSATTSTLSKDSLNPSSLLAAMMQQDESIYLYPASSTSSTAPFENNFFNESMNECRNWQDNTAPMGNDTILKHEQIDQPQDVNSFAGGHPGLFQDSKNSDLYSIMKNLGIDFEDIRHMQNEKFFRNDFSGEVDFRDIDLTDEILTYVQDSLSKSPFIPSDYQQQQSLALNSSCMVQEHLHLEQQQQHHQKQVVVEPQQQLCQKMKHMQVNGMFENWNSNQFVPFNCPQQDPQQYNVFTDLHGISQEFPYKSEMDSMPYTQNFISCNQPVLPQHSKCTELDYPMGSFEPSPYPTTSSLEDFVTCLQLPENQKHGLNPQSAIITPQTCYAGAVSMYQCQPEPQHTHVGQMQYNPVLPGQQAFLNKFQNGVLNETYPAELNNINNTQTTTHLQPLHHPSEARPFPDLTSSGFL
Procedure, shortened: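 Values derive from bidirectional fitting against DMSO negative control. Underlying signal: cis-element reporter mRNA in transiently transfected HepG2, harvested 24 h post-dose and measured by RT-PCR plus capillary electrophoresis.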

[20] = ATG_AP_2_CIS: Attagene CIS-FACTORIAL HepG2 Assay for human Activator Protein 2 (AP-2) (AID 2282932); settings: HepG2 AP-2 cis-reporter, Attagene transcription factor profiling; actives raise or lower the signal
Procedure, shortened: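 Cells (HepG2) transfected with promoter-driven reporter constructs, treated 24 h. Total RNA reverse-transcribed, reporter cDNA PCR-amplified, FAM-labelled by primer extension, digested, resolved by capillary electrophoresis. Activity fitted both directions versus DMSO.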

Measured: AC50

Cc1ccc(N)cc1Cl
not listed: [19] | [20]
inactive: all other assays above

Nc1cccc2ccccc12
active: [4] 154 µM | [19] 5.16 µM | [9] 32.1 µM
not listed: [7] | [10]
inactive: all other assays above

O=[N+]([O-])c1c(Cl)c(Cl)cc(Cl)c1Cl
active: [3] 45.3 µM
not listed: [13] | [18] | [20]
inactive: all other assays above

CCNc1nc(NC(C)(C)C)nc(SC)n1
active: [3] 65.6 µM | [5] 152 µM | [9] 160 µM
not listed: [13] | [20]
inactive: all other assays above

COc1ccccc1OC
not listed: [18] | [19]
inactive: all other assays above

C=CC(=O)N(C)C
not listed: [7] | [20]
inactive: all other assays above

CCCCP(CCCC)CCCC
active: [13] 72.5 µM
not listed: [7] | [12] | [20]
inactive: all other assays above

O=C(O)C(Cl)(Cl)Cl
not listed: [13] | [19]
inactive: all other assays above

Cl/C=C\C[N+]12CN3CN(CN(C3)C1)C2
active: [3] 170 µM | [4] 41.7 µM | [5] 181 µM | [6] 19.8 µM | [9] 76.9 µM
not listed: [7] | [10] | [12] | [13]
inactive: all other assays above

CCOP(=S)(OCC)Oc1ccc(S(C)=O)cc1 (centres undefined)
active: [19] 32.5 µM
not listed: [20]
inactive: all other assays above

Clc1ccc(COC(Cn2ccnc2)c2ccc(Cl)cc2Cl)cc1 (centres undefined)
active: [4] 4.8 µM
not listed: [12] | [20]
inactive: all other assays above

C[C@]12CC[C@H](O)CC1=CC[C@@H]1[C@@H]2CC[C@]2(C)C(=O)CC[C@@H]12
active: [3] 27.7 µM | [13] 0.987 µM
not listed: [18] | [20]
inactive: all other assays above

CC(C)CCCCCCOC(=O)c1ccccc1C(=O)OCCCCCCC(C)C
not listed: [7] | [10] | [20]
inactive: all other assays above

CNC(=O)O/N=C/C(C)(C)S(C)=O (centres undefined)
active: [4] 99.5 µM | [5] 73 µM | [13] 84.1 µM
not listed: [19]
inactive: all other assays above

ClC1=C(Cl)[C@]2(Cl)[C@@H]3[C@@H](Cl)[C@@H](Cl)C[C@@H]3[C@@]1(Cl)C2(Cl)Cl
not listed: [1] | [19]
inactive: all other assays above

c1ccc(N=NNc2ccccc2)cc1
active: [4] 115 µM | [19] 5.92 µM | [5] 80 µM | [6] 123 µM | [11] 83.5 µM | [13] 26.3 µM | [15] 25.7 µM | [18] 163 µM
not listed: [1] | [20]
inactive: all other assays above

COc1cccc(C=O)c1
not listed: [1] | [13]
inactive: all other assays above

C=CCc1ccc(OC)cc1
not listed: [1] | [7] | [13] | [20]
inactive: all other assays above
